Article PMC4336329 (PLoS ONE, 2015)
About 14,000 (4.5%) of roughly 310,000 compounds showed an effect of 50% or more. The effect is printed as a negative number. The list comes from a sample in which strong results are over-represented; it also holds similar structures and randomly drawn compounds.
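Note: peak tail current of the secondary pulse compared with the same well before compound.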

The compounds below were run against human ether-à-go-go-related gene (hERG) potassium channel (human, UniProt Q12809) (assay: primary screen, population patch clamp on CHO cells stably expressing hERG; higher = less effect of the substance).
Chain of human ether-à-go-go-related gene (hERG) potassium channel (Q12809 whole entry, looked up): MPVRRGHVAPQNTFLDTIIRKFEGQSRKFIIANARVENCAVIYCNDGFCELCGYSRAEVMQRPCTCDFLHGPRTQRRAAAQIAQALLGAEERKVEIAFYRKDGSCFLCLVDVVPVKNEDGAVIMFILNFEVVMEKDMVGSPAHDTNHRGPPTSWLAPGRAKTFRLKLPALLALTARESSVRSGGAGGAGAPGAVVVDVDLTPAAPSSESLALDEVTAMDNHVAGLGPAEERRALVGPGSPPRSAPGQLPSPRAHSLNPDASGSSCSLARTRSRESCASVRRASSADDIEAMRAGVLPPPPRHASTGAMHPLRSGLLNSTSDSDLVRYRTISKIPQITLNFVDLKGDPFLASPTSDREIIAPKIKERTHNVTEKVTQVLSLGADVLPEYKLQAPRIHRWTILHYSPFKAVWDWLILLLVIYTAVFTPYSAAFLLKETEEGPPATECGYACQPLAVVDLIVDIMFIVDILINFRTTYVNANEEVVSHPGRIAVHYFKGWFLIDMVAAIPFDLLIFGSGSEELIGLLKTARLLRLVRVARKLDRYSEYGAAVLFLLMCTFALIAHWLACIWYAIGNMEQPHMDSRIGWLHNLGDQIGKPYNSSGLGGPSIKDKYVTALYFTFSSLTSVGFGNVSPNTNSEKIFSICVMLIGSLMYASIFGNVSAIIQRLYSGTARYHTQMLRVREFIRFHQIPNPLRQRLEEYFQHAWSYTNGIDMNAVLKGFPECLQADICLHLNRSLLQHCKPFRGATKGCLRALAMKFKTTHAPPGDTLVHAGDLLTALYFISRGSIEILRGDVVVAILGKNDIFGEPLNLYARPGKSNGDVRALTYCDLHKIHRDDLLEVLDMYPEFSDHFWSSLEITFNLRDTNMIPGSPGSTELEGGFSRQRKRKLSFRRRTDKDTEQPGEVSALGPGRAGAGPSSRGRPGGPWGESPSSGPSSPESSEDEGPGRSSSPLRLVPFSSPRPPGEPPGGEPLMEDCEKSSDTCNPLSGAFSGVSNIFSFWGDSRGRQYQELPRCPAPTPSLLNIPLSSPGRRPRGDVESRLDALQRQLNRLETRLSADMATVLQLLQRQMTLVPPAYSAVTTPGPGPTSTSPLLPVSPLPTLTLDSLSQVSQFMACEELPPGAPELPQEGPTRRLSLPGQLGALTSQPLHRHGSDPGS
For `COc1ccc(C2c3cc(OC)c(OC)cc3CCN2C(=O)c2ccccc2)cc1OC` (stereo not shown), the “hERG current change (%, negative = inhibition) at 10uM” value was 2.95%.
In the case of `CCN(CC)S(=O)(=O)c1ccc(N2CCOCC2)c(NC(=O)COc2ccccc2C)c1`, the “hERG current change (%, negative = inhibition) at 10uM” value is reported as 8.22%.
For `NC(=O)CSc1nnnn1-c1ccccc1Cl`, the “hERG current change (%, negative = inhibition) at 10uM” value was 6.07%.
With `O=C(CSc1nc(=O)n(CCN2CCOCC2)c2c1CCCC2)Nc1ccc([N+](=O)[O-])cc1` the “hERG current change (%, negative = inhibition) at 10uM” value was -67.6%.
In the case of `CC(=O)Nc1nc(SCc2ccc(Cl)cc2Cl)n[nH]1`, the “hERG current change (%, negative = inhibition) at 10uM” value is reported as 16.4%.
`COc1cc(CNC23CC4CC(CC(C4)C2)C3)ccc1OCc1ccccc1.Cl` was tested, and the “hERG current change (%, negative = inhibition) at 10uM” value was -64%.
In the case of `c1ccc2c(N3CCCCC3)nc(N3CCOCC3)nc2c1`, the “hERG current change (%, negative = inhibition) at 10uM” value is reported as -33.7%.
In the case of `CC(=O)OCCCN1C(=O)c2cccc3cc(Br)cc(c23)C1=O`, the “hERG current change (%, negative = inhibition) at 10uM” value is reported as 4.74%.
With `COc1ccccc1C(=O)Nc1ccccc1N1CCOCC1` the “hERG current change (%, negative = inhibition) at 10uM” value was -6.98%.
In the case of `C/C(=N\NC(=O)c1cccc(N/N=C(\C)c2ccc([N+](=O)[O-])cc2)c1)c1ccc([N+](=O)[O-])cc1`, the “hERG current change (%, negative = inhibition) at 10uM” value is reported as 1.39%.
With `CCn1cc(C(=O)OC)c(=O)c2cc(S(=O)(=O)N(C)C3CCCCC3)ccc21` the “hERG current change (%, negative = inhibition) at 10uM” value was -28.4%.
In the case of `CCN(CC)Cc1cc(C(=O)O)c(C)o1`, the “hERG current change (%, negative = inhibition) at 10uM” value is reported as 19.4%.
In the case of `COc1ccccc1/C=C/CN1CCC(n2nccc2NC(=O)CCc2ccccc2)CC1`, the “hERG current change (%, negative = inhibition) at 10uM” value is reported as -86.1%.
For `CCC(C)[C@H](NC(=O)C1CCN(C(=O)[C@H](Cc2ccccc2)NC(=O)OC(C)(C)C)CC1)C(=O)O` (stereo partly shown), the “hERG current change (%, negative = inhibition) at 10uM” value was -1.42%.
With `Ic1ccccc1CN[C@@H]1C2CCN(CC2)[C@@H]1C(c1ccccc1)c1ccccc1.O.O=C(O)C(=O)O` the “hERG current change (%, negative = inhibition) at 10uM” value was -69.7%.
`O=C(COC(=O)CC1SC(N2CCCC2)=NC1=O)Nc1c(F)c(F)c(F)c(F)c1F` (stereo not shown) was tested, and the “hERG current change (%, negative = inhibition) at 10uM” value was -12.6%.
`CCOc1ccccc1NC(=O)c1cc(C(=O)c2cc(OC)ccc2O)coc1=N` was tested, and the “hERG current change (%, negative = inhibition) at 10uM” value was -20.3%.
With `Cc1ccc(NC(=O)c2cc(CC(C)C)nc3ccccc23)cc1` the “hERG current change (%, negative = inhibition) at 10uM” value was 11%.
`CCOc1ccc(-c2nnc(-c3cccs3)o2)cc1OCC` was tested, and the “hERG current change (%, negative = inhibition) at 10uM” value was 1.32%.
`COc1ccc(-n2ncc3c(N4CCc5ccccc54)ncnc32)cc1` was tested, and the “hERG current change (%, negative = inhibition) at 10uM” value was 0.927%.
In the case of `CC(=O)c1ccc(OCC(O)CN2CCN(S(=O)(=O)c3cccc(Br)c3)CC2)cc1` (stereo not shown), the “hERG current change (%, negative = inhibition) at 10uM” value is reported as 22.8%.
`CCOc1ccc(N(CC(=O)NC2CCCC2)C(=O)CCC(=O)Nc2ccccn2)cc1` was tested, and the “hERG current change (%, negative = inhibition) at 10uM” value was -56.2%.
In the case of `CCOC(=O)C1(CC2CC2)CCN(Cc2ccc(OC)cc2F)CC1`, the “hERG current change (%, negative = inhibition) at 10uM” value is reported as -73.5%.
`CCCC(=O)Nc1nnc(SCC(=O)N2C(C)CCCC2C)s1` (stereo not shown) was tested, and the “hERG current change (%, negative = inhibition) at 10uM” value was -50.1%.
With `Cc1nc(N2CCN(c3ccccn3)CC2)c2c(C)c(C(=O)Nc3ccc(Br)cc3C)sc2n1` the “hERG current change (%, negative = inhibition) at 10uM” value was 11.6%.
For `COc1ccc(Nc2nccc(OC)c2C#N)cc1`, the “hERG current change (%, negative = inhibition) at 10uM” value was -38.8%.
With `CCn1c(SCC(=O)N2CCCc3ccccc32)nc2c(c1=O)SC(C)C2` (stereo not shown) the “hERG current change (%, negative = inhibition) at 10uM” value was -24.7%.
For `CC(=O)Nc1nc(-c2cccc3ccccc23)cs1`, the “hERG current change (%, negative = inhibition) at 10uM” value was -9.32%.
In the case of `Oc1c(Br)cc(/C=N/Nc2nncc3ccccc23)cc1Br`, the “hERG current change (%, negative = inhibition) at 10uM” value is reported as 27.8%.
`O=C(CSc1nc2ccccc2o1)NC1CCCC1` was tested, and the “hERG current change (%, negative = inhibition) at 10uM” value was 16.5%.
With `O=c1cc(CN2CCN(c3cccc(Cl)c3)CC2)c2cc3c(cc2o1)CCCC3` the “hERG current change (%, negative = inhibition) at 10uM” value was 15.8%.
For `CCN(CC(=O)Nc1c(F)cccc1F)C(=O)C1CCN(C(=O)c2ccc(F)cc2)CC1`, the “hERG current change (%, negative = inhibition) at 10uM” value was 4.59%.
With `COC(=O)c1sccc1NC(=O)c1cc(-c2ccc(C)cc2C)nc2ccccc12` the “hERG current change (%, negative = inhibition) at 10uM” value was 6.94%.
`CC(=O)c1c(C)[nH]c(C(=O)CSc2nnc(-c3ccco3)n2Cc2ccccc2)c1C` was tested, and the “hERG current change (%, negative = inhibition) at 10uM” value was -61.5%.
In the case of `NCCSc1c(-c2ccccc2)[nH]c2ccccc12`, the “hERG current change (%, negative = inhibition) at 10uM” value is reported as -12.1%.
`CSc1nccc(-c2nn(-c3ccc(C)cc3)ccc2=O)n1` was tested, and the “hERG current change (%, negative = inhibition) at 10uM” value was -15%.
In the case of `O=C(Cc1ccc([N+](=O)[O-])cc1)N1CCCc2ccccc21`, the “hERG current change (%, negative = inhibition) at 10uM” value is reported as -41.1%.
With `CN(C)c1nc(-c2cccnc2)nc(-c2ccccc2)c1C#N` the “hERG current change (%, negative = inhibition) at 10uM” value was 10.3%.
In the case of `CCN(CC)CCNC(=O)Cn1nc(-c2ccccc2)c2ccccc2c1=O`, the “hERG current change (%, negative = inhibition) at 10uM” value is reported as -31%.
In the case of `COC(=O)c1nc(NC(=O)c2ccccc2)n[nH]1`, the “hERG current change (%, negative = inhibition) at 10uM” value is reported as -9.58%.
`CCOC(=O)C1CCN(CC(O)COCc2ccccc2)CC1.O=C(O)C(=O)O` (stereo not shown) was tested, and the “hERG current change (%, negative = inhibition) at 10uM” value was -31.1%.
For `CC(=O)N1CCc2cc(S(=O)(=O)Nc3ccc(C)cc3)ccc21`, the “hERG current change (%, negative = inhibition) at 10uM” value was 16.9%.
In the case of `N#Cc1ccc(NC(=O)c2cc(S(=O)(=O)N3CCOCC3)ccc2N2CCCC2)cc1`, the “hERG current change (%, negative = inhibition) at 10uM” value is reported as -80.4%.
`O=C(c1ccc([N+](=O)[O-])o1)N1CCN(c2nc3c(F)cc(F)cc3s2)CC1` was tested, and the “hERG current change (%, negative = inhibition) at 10uM” value was -54.7%.
With `OCCC1CN(Cc2cc(F)ccc2-n2cccn2)CCN1C1CCCC1` (stereo not shown) the “hERG current change (%, negative = inhibition) at 10uM” value was -29%.
In the case of `COC(=O)Cn1c2ccc(Cl)cc2c2nc(C)sc21`, the “hERG current change (%, negative = inhibition) at 10uM” value is reported as 5.43%.
For `Cc1cc(C)cc(NC(=O)Cn2c(-c3ccccc3Cl)nc3ccccc32)c1`, the “hERG current change (%, negative = inhibition) at 10uM” value was 5.5%.
With `Cc1ccc(Cn2ccnc2C(=O)Nc2ccccc2)cc1` the “hERG current change (%, negative = inhibition) at 10uM” value was 6.59%.
In the case of `CC(=O)Nc1ccc(N2C(=O)CSC2c2cccc([N+](=O)[O-])c2)cc1` (stereo not shown), the “hERG current change (%, negative = inhibition) at 10uM” value is reported as 15.6%.
In the case of `COc1ccc(C(=S)N2CCOCC2)cc1OC(=O)c1ccc([N+](=O)[O-])cc1`, the “hERG current change (%, negative = inhibition) at 10uM” value is reported as -63%.
`CCCCc1ccc(NC(=O)NCc2cccnc2)cc1` was tested, and the “hERG current change (%, negative = inhibition) at 10uM” value was -41.4%.
In the case of `COc1ccc(NC(=O)CNCCC2=CCCCC2)cc1`, the “hERG current change (%, negative = inhibition) at 10uM” value is reported as 7.2%.
With `Cc1cc(NCCCn2ccnc2)n2ncc(-c3ccccc3)c2n1` the “hERG current change (%, negative = inhibition) at 10uM” value was -67.6%.
`COc1ccc(Cl)cc1C(=O)N1CCN=C1SC` was tested, and the “hERG current change (%, negative = inhibition) at 10uM” value was 21.3%.
`Cn1nc([N+](=O)[O-])nc1Oc1ccccc1` was tested, and the “hERG current change (%, negative = inhibition) at 10uM” value was -5.63%.
